Laboratory results taken from PubChem BioAssay (NCATS).
Records with an inconclusive call do not appear. A call without a number means that no potency is given here. Activity calls are given as the source filed them. Calls follow the shape of the dose curve; as a rule, active = well fitted curve in the direction sought with a large enough effect; inconclusive = small, poorly fitted or top-dose-only effect, or another doubt; inactive = no such curve, though single readings can be large; an effect the other way counts as inactive or inconclusive.

Legend:
[1] = biological target: Arylsulfatase A (Homo sapiens) (UniProt P15289); assay: qHTS screen for enhancers of Arylsulfatase A (ASA1): LOPAC Validation Assay (AID 720538)
Arylsulfatase A (Homo sapiens), sequence (P15289 whole entry, looked up): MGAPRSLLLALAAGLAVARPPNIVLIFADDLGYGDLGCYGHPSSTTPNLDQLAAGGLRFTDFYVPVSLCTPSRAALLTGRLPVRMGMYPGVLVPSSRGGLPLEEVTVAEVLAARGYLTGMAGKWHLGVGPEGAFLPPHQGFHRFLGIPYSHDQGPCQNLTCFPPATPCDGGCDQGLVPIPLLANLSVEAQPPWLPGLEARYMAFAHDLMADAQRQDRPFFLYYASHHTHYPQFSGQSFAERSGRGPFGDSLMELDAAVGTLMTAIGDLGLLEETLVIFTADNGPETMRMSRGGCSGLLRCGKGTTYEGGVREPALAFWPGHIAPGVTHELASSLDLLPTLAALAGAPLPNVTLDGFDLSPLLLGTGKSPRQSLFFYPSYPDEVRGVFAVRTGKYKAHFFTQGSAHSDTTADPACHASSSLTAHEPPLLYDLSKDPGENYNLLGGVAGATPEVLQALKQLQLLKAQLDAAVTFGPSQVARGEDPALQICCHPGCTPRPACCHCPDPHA
Method in brief: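 SV40-transformed fibroblasts from an MLD patient (ASA-I179S) were treated with compound for 48 h at 37 C. They were then lysed with 0.5 mM pNCS substrate (final) for 14 h at room temperature and stopped with NaOH; signal read by fluorescence (Ex 525/Em 598 nm), with increase denoting enhanced activity.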

[2] = qHTS for compounds that reverse cellular toxicity of Amyloid beta (A-beta) peptide in yeast: LOPAC Validation Assay (AID 720559); details: Potency: rescue of growth toxicity
Method in brief: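 Yeast expressing toxic A-beta grown with pinned compounds at 30 C for 48 hr. Growth measured as absorbance at 600 nm; data normalized to DMSO and to an equimolar FeCl3/clioquinol mixture as positive control.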

[3] = qHTS for Activators of Parkin Expression: LOPAC Validation Assay (NLuc Reporter) (AID 720572; also: potency is read from the fitted curve at half-maximal effect)
Method in brief: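 Neuronal cells with a Parkin promoter-driven FLuc/NLuc coincidence reporter were treated 24 h at 37 C in 7-point dose response (LOPAC). NLuc luminescence read after FLuc; signals normalized to DMSO and positive control (100%).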

Compound	Potency [1]	Potency [2]	Potency [3]
S=C(S)OC1CC2CC1C1CCCC21 (stereo not given)	inactive	inactive	inactive
COc1ccccc1N1CCN(CCCCNS(=O)(=O)c2cccc3c(N(C)C)cccc23)CC1	inactive	inactive	inactive
COc1cc2c(CCNC(C)=O)c[nH]c2cc1Cl	inactive	inactive	inactive
CCOC(=O)C1=C(C)NC(C)=C(C(=O)OCC)C1c1c(F)c(F)c(F)c(F)c1F	inactive	inactive	4.11 µM (active)
O=C(c1ccc(Cl)cc1)N1CCN(c2ccc([N+](=O)[O-])c3ncccc23)CC1	inactive	inactive	inactive
C#C[C@]1(O)CC[C@H]2[C@@H]3CCC4=Cc5oncc5CC4(C)[C@H]3CCC21C (stereo not given in full)	inactive	inactive	inactive
O=C(CCCCCN1CCN(c2ccccc2-c2ccccc2)CC1)NC1CCCc2ccccc21 (stereo not given)	inactive	inactive	inactive
CN(C)C(N)=NCCC[C@H](N)C(=O)O	inactive	inactive	inactive
CN(C)c1nc(N)c(C(=O)N=C(N)N)nc1Cl	inactive	inactive	inactive
CC(C)(C)c1ccc(S(=O)(=O)/C=C/C#N)cc1	inactive	inactive	inactive
O=C(O)[C@@H]1C[C@@H](C(=O)O)N1	inactive	inactive	inactive
CC(C)Cc1ccc([C@H](C)C(=O)O)cc1	inactive	inactive	inactive
CN1CCc2cc(NC(=O)Nc3cccnc3)ccc21	inactive	inactive	inactive
O=C(/C=C/c1ccc(O)c(O)c1)OCCc1ccccc1	inactive	inactive	inactive
Cc1ccc(O)c(N=Nc2ccccc2)n1	inactive	inactive	inactive
